We go through 7 compounds from PubChem BioAssay (EPA / NIEHS).

Each structure is given as a SMILES string. Records with an inconclusive call do not appear. Active and inactive are the calls of the source. The calls were made as follows, unless noted: active = hit-call score of the fitted dose curve at least 0.9, where 1 is the maximum; inactive = score below 0.9.

Experiment [1] is described as follows: BSK_4H_Eotaxin3: BioMAP Diversity Plus: 4H Assay for Eotaxin 3 Biomarker Activity (AID 2283000).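 As to outcome: CCL26 protein level quantified by ELISA in parallel with SRB cytotoxicity check.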 The conditions noted are these: primary human endothelial cells (HUVEC); actives raise or lower the signal. The gist of the method: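 Readout is Eotaxin-3 (CCL26) level by ELISA in primary human umbilical vein endothelial cells harvested 24 h after chemical exposure; activity fitted in both directions against DMSO control.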

Read-out in experiment [2]: Intercellular Adhesion Molecule 1 (ICAM1), ICAM1 (gene 3383)
The experiment can be described thus: BSK_3C_ICAM1: BioMAP Diversity Plus: 3C Assay for Intercellular Adhesion Molecule 1 (ICAM1) Biomarker Activity (AID 2283003). Conditions: primary human endothelial cells (HUVEC); actives raise or lower the signal. A digest of the protocol: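 Human vascular endothelial primary cells, 3C conditions, 24 h treatment. ICAM-1 by ELISA.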

Experiment [3] addresses human Retinoic Acid Receptor beta (RARb), RARB (gene 5915) (UniProt P10826). The experiment can be described thus: ATG_RARb_TRANS: Attagene TRANS-FACTORIAL HepG2 Assay for human Retinoic Acid Receptor beta (AID 2283004; active = hit-call score of the fitted dose curve at least 0.9, where 1 is the maximum). A digest of the protocol:
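Readout is reporter mRNA induction: RNA reverse-transcribed, PCR-amplified, FAM-labelled, HpaI-cut and resolved by capillary electrophoresis. Transiently transfected HepG2 cells carrying exogenous NR–Gal4 chimeras were dosed for 24 h; activity fitted upward relative to DMSO.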

The target in experiment [4] is Retinoic acid receptor alpha (Homo sapiens) (UniProt P10276). The experiment can be described thus: ATG_RARa_TRANS: Attagene TRANS-FACTORIAL HepG2 Assay for human Retinoic Acid Receptor alpha (RARa) (AID 2283005; active = hit-call score of the fitted dose curve at least 0.9, where 1 is the maximum). The gist of the method:
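Reporter transcripts, measured by RT-PCR with fluorescent labeling and capillary electrophoresis after 24 h dosing, reflect activity of an exogenous human RARa–GAL4 fusion in transiently transfected HepG2. Fitted for increase relative to DMSO.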

Experiment [5] can be described thus: BSK_3C_Proliferation: Cell Proliferation Assessment in the BioMAP Diversity Plus: 3C Assay (AID 2283006).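 As to AC50: potency may reflect either rise or fall in cell number versus DMSO.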 Conditions: primary human endothelial cells (HUVEC). The gist of the method:
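Proliferation of human vascular endothelial primary cells after 48 h dosing, quantified as SRB-stained protein at 560 nm relative to DMSO.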

In experiment [6] the target is Peroxisome proliferator-activated receptor gamma (Homo sapiens) (UniProt P37231). The experiment can be described thus: ATG_PPARg_TRANS: Attagene TRANS-FACTORIAL HepG2 Assay for human Peroxisome Proliferator-activated Receptor-gamma (PPARg) (AID 2283007; active = hit-call score of the fitted dose curve at least 0.9, where 1 is the maximum). A digest of the protocol:
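Endpoint reflects upward reporter mRNA change versus DMSO controls. Setup: transiently transfected HepG2, GAL4-UAS reporters driven by chimeric NR-Gal4, 24 h incubation, RT-PCR with capillary electrophoresis read-out.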

For experiment [7], the target named is human Retinoic Acid Receptor gamma (RARg), RARG (gene 5916) (UniProt P13631). The experiment can be described thus: ATG_RARg_TRANS: Attagene TRANS-FACTORIAL HepG2 Assay for human Retinoic Acid Receptor gamma (RARg) (AID 2283009; active = hit-call score of the fitted dose curve at least 0.9, where 1 is the maximum). The gist of the method:
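HepG2, RARg-GAL4 TRANS system, 24 h exposure; reporter mRNA by RT-PCR + CE fluorescence; increase over DMSO.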

Experiment [8] addresses human RAR-related Orphan Receptor gamma (RORg), RORC (gene 6097) (UniProt P51449). The experiment can be described thus: ATG_RORg_TRANS: Attagene TRANS-FACTORIAL HepG2 Assay for human RAR-related Orphan Receptor gamma (RORg) (AID 2283011; active = hit-call score of the fitted dose curve at least 0.9, where 1 is the maximum). The gist of the method: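 Transient MRTU transfection of HepG2 (TRANS format, exogenous NR-Gal4 chimera). 24 h dosing. Total RNA → oligo(dT) RT → PCR → 6-FAM labelling → HpaI cut → CE. Gain vs DMSO.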

Experiment [9] has as its target human Thyroid Receptor alpha (THRa1), THRA (gene 7067) (UniProt P10827). The experiment can be described thus: ATG_THRa1_TRANS: Attagene TRANS-FACTORIAL HepG2 Assay for human Thyroid Receptor alpha (THRa1) (AID 2283014; active = hit-call score of the fitted dose curve at least 0.9, where 1 is the maximum). The gist of the method: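 Transient HepG2 transfection, NR-Gal4 chimera driving GAL4-UAS reporters; 24 h compound exposure; total RNA, oligo(dT) RT, PCR, fluorescent primer extension, capillary electrophoresis. Upward direction vs DMSO control.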

Read-out in experiment [10]: E-selectin (Homo sapiens) (UniProt P16581)
The experiment can be described thus: BSK_3C_Eselectin: BioMAP Diversity Plus: 3C Assay for Eselectin Biomarker Activity (AID 2283015).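 As to outcome: cell surface E-selectin protein quantified by ELISA 24 h after dosing.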 The conditions noted are these: primary human endothelial cells (HUVEC); actives raise or lower the signal. A digest of the protocol:
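HUVEC, 3C stimulation; compound exposure 24 h; E-selectin by ELISA; gain- or loss-of-signal fitted bidirectionally vs DMSO baseline.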

Read-out in experiment [11]: Interleukin-1 alpha (IL1a), IL1A (gene 3552)
The experiment can be described thus: BSK_BE3C_IL1a: BioMAP Diversity Plus: BE3C Assay for Interleukin-1 alpha (IL1a) Biomarker Activity (AID 2283016). The conditions noted are these: primary human bronchial epithelial cells; actives raise or lower the signal. The gist of the method:
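Cultures of primary human bronchial epithelial cells receive test chemical. After 24 h, IL-1a is quantified by ELISA, while parallel wells are fixed in TCA and SRB-stained for total protein. Changes in either direction are fitted relative to DMSO.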

Read-out in experiment [12]: Monocyte Chemoattractant Protein-1 (MCP1), CCL2 (gene 6347)
The experiment can be described thus: BSK_3C_MCP1: BioMAP Diversity Plus: 3C Assay for Monocyte Chemoattractant Protein-1 (MCP1) Biomarker Activity (AID 2283017). The conditions noted are these: primary human endothelial cells (HUVEC); actives raise or lower the signal. The gist of the method: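 HUVEC, 3C system; 24 h chemical exposure; MCP-1 by ELISA; bidirectional curve fit vs DMSO baseline.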

Read-out in experiment [13]: Monocyte Chemoattractant Protein-1 (MCP1), CCL2 (gene 6347)
The experiment can be described thus: BSK_4H_MCP1: BioMAP Diversity Plus: 4H Assay for Monocyte Chemoattractant Protein-1 (MCP1) Biomarker Activity (AID 2283018). Conditions: primary human endothelial cells (HUVEC); actives raise or lower the signal. The gist of the method: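 Readout: MCP-1 ELISA on compound-treated HUVEC, sampled 24 h post-dosing. Baseline and negative control DMSO; bidirectional fit. Overt toxicity checked alongside by sulforhodamine B protein staining at time of biomarker measurement.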

Read-out in experiment [14]: Human Leukocyte Antigen - DR isotype (HLADR), HLA-DRA (gene 3122)
The experiment can be described thus: BSK_3C_HLADR: BioMAP Diversity Plus: 3C Assay for Human Leukocyte Antigen - DR isotype (HLADR) Biomarker Activity (AID 2283019).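 As to outcome: ELISA of cell-surface HLA-DR on HUVEC 24 h after dosing.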 The conditions noted are these: primary human endothelial cells (HUVEC); actives raise or lower the signal. The gist of the method: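 HUVEC, 3C stimulation, 24 h post-dose; HLA-DR by ELISA; bidirectional curve fit vs DMSO baseline; gain or loss of signal scored.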

In experiment [15] the target is human Peroxisome Proliferator-activated Receptor delta (PPARd), PPARD (gene 5467) (UniProt Q03181). The experiment can be described thus: ATG_PPARd_TRANS: Attagene TRANS-FACTORIAL HepG2 Assay for human Peroxisome Proliferator-activated Receptor delta (PPARd) (AID 2283002; active = hit-call score of the fitted dose curve at least 0.9, where 1 is the maximum). The gist of the method: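 Cell-based TRANS reporter: HepG2, transient MRTU transfection, 24 h exposure. Readout = reporter mRNA (RT-PCR/CE, 6-FAM). Gain-of-signal fit vs DMSO control.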

For experiment [16], the target named is human RAR-related Orphan Receptor beta (RORb), RORB (gene 6096) (UniProt Q92753). The experiment can be described thus: ATG_RORb_TRANS: Attagene TRANS-FACTORIAL HepG2 Assay for human RAR-related Orphan Receptor beta (RORb) (AID 2283010; active = hit-call score of the fitted dose curve at least 0.9, where 1 is the maximum). The gist of the method: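 In this TRANS-format test, human HepG2 cells express chimeric NR-Gal4 fusion proteins driving GAL4-UAS reporters. After 24 h dosing, reporter transcripts are measured by fluorescent RT-PCR/capillary electrophoresis, with DMSO as negative control.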
human RAR-related Orphan Receptor beta (RORb), RORB (gene 6096), sequence (Q92753 whole entry, looked up, the tested form may be a part): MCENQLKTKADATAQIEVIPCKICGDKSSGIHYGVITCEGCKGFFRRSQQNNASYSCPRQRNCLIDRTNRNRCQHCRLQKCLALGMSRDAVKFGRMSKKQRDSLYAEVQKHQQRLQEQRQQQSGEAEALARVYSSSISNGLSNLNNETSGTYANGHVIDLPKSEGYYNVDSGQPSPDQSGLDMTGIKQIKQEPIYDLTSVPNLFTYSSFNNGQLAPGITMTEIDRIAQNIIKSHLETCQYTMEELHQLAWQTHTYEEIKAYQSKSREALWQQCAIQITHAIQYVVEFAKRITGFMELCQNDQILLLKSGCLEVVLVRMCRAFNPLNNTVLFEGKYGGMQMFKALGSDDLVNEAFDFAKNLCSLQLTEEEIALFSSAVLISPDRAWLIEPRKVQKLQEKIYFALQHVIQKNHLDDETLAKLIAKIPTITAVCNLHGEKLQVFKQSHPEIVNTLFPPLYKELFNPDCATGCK

Experiment [17] addresses Retinoic acid receptor RXR-alpha (Homo sapiens) (UniProt P19793). The experiment can be described thus: ATG_RXRa_TRANS: Attagene TRANS-FACTORIAL HepG2 Assay for human Retinoid X Receptor alpha (RXRa) (AID 2283012; active = hit-call score of the fitted dose curve at least 0.9, where 1 is the maximum). A digest of the protocol:
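Cells (HepG2) carried transiently transfected GAL4-responsive reporter units. Following a 24 h chemical incubation, reporter mRNA induction was read via RT-PCR fragment analysis; DMSO served as negative control and baseline.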

For experiment [18], the target named is human Retinoid X Receptor beta (RXRb), RXRB (gene 6257) (UniProt P28702). The experiment can be described thus: ATG_RXRb_TRANS: Attagene TRANS-FACTORIAL HepG2 Assay for human Retinoid X Receptor beta (RXRb) (AID 2283013; active = hit-call score of the fitted dose curve at least 0.9, where 1 is the maximum). The gist of the method: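 Multiplexed TRANS reporter assay in HepG2; 24 h dosing; reporter mRNA by RT-PCR/CE fluorescence; gain-of-signal relative to DMSO.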
human Retinoid X Receptor beta (RXRb), RXRB (gene 6257), sequence (P28702 whole entry, looked up): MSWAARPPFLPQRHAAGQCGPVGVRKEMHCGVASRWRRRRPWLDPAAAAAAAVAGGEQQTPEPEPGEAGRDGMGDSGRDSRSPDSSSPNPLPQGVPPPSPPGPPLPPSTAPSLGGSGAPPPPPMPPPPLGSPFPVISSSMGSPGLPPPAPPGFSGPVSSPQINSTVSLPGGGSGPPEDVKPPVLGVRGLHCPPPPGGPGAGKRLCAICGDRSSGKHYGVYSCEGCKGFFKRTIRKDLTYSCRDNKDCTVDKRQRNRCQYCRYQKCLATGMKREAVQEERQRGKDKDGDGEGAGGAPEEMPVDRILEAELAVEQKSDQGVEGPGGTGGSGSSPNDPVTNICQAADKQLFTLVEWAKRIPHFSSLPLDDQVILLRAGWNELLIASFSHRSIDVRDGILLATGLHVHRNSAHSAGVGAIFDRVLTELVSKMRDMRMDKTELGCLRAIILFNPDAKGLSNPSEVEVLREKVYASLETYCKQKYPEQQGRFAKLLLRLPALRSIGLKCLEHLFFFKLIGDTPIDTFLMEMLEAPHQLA

The target in experiment [19] is human Peroxisome Proliferator-activated Receptor alpha (PPARa), PPARA (gene 5465) (UniProt Q07869). The experiment can be described thus: ATG_PPARa_TRANS: Attagene TRANS-FACTORIAL HepG2 Assay for human Peroxisome Proliferator-activated Receptor alpha (PPARa) (AID 2283001; active = hit-call score of the fitted dose curve at least 0.9, where 1 is the maximum). A digest of the protocol:
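Reporter transcripts from GAL4-UAS units in transfected HepG2 were quantified 24 h after dosing. Detection used reverse transcription, PCR, fluorescent primer extension and capillary electrophoresis, with DMSO as baseline.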

human Retinoic Acid Receptor gamma (RARg), RARG (gene 5916), sequence (P13631 whole entry, looked up, the tested form may be a part): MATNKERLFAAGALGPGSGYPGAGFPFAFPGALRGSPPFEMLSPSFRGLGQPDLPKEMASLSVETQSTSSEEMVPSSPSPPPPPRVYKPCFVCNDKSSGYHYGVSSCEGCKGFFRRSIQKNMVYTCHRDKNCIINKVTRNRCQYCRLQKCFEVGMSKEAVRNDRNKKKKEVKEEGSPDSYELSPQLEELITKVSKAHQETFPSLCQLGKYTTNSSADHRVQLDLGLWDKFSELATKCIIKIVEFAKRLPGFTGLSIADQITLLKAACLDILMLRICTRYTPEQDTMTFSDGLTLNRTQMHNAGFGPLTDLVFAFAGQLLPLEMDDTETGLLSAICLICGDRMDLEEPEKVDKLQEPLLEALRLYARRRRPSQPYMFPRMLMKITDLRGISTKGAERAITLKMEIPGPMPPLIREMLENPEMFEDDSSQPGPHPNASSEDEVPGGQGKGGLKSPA
human Thyroid Receptor alpha (THRa1), THRA (gene 7067), sequence (P10827 whole entry, looked up, the tested form may be a part): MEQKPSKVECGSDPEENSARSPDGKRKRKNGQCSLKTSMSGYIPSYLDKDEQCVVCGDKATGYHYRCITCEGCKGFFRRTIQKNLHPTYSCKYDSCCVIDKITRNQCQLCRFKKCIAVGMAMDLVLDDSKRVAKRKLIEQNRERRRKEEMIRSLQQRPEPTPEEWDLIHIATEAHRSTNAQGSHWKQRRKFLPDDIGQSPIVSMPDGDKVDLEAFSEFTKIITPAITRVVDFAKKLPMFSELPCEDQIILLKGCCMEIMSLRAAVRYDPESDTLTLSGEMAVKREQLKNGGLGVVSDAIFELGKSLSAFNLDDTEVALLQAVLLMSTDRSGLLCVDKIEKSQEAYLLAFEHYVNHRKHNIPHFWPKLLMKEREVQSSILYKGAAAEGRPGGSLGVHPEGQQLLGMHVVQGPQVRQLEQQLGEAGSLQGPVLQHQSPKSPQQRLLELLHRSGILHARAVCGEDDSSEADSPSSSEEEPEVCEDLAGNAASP
E-selectin (Homo sapiens), sequence (P16581 whole entry, looked up): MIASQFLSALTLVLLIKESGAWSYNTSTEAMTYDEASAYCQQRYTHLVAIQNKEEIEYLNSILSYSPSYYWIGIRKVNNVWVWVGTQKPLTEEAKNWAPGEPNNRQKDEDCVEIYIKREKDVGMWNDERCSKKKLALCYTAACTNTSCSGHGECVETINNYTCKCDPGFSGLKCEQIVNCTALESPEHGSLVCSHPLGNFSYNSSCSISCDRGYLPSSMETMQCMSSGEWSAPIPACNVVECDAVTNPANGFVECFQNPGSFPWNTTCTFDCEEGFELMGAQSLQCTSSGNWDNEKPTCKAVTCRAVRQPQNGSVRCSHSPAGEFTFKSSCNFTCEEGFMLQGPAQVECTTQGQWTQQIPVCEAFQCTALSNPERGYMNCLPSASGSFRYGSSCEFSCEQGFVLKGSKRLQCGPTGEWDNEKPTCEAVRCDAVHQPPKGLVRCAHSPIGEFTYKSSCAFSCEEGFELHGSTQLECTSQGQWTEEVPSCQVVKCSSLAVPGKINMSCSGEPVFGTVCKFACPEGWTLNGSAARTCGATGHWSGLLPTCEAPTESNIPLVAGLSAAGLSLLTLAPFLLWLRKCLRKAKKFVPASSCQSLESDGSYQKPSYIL
Retinoic acid receptor alpha (Homo sapiens), sequence (P10276 whole entry, looked up, the tested form may be a part): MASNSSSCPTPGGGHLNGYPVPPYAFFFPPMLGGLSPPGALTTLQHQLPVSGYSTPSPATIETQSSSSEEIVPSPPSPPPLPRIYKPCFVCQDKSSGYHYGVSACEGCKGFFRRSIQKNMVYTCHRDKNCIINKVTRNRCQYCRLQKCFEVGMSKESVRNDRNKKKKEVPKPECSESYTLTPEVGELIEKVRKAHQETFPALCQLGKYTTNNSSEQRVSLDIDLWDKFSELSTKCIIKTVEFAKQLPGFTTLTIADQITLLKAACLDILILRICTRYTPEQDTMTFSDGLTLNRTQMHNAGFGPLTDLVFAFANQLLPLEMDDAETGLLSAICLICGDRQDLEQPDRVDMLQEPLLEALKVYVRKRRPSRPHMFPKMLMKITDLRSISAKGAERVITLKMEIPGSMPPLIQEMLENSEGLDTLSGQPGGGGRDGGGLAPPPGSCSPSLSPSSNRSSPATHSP
human Retinoic Acid Receptor beta (RARb), RARB (gene 5915), sequence (P10826 whole entry, looked up, the tested form may be a part): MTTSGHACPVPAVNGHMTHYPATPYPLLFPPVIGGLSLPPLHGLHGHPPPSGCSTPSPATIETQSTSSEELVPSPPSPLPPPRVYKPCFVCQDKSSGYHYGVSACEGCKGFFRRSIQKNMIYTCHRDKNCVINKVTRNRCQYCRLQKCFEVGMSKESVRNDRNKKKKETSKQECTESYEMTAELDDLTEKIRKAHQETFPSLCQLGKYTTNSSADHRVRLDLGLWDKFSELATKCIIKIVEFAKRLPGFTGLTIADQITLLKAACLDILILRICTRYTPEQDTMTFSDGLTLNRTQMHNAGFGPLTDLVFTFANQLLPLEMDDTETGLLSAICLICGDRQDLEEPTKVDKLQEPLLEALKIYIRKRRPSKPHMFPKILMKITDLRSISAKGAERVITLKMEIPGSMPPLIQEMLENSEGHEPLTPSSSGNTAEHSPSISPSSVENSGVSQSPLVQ
human RAR-related Orphan Receptor gamma (RORg), RORC (gene 6097), sequence (P51449 whole entry, looked up, the tested form may be a part): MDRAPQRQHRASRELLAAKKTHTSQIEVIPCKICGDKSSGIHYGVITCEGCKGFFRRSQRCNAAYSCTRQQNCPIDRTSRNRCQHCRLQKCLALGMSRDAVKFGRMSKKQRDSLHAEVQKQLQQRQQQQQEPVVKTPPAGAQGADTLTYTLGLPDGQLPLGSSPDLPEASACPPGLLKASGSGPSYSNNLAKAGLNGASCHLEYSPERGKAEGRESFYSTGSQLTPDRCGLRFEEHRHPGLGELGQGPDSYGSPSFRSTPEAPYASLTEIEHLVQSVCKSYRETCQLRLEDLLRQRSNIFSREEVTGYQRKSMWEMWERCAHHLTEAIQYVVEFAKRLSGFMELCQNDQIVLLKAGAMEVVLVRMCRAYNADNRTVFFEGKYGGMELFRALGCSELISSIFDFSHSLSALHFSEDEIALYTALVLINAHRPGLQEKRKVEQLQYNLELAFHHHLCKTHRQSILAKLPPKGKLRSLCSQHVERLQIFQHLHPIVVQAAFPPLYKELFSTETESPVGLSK
Retinoic acid receptor RXR-alpha (Homo sapiens), sequence (P19793 whole entry, looked up, the tested form may be a part): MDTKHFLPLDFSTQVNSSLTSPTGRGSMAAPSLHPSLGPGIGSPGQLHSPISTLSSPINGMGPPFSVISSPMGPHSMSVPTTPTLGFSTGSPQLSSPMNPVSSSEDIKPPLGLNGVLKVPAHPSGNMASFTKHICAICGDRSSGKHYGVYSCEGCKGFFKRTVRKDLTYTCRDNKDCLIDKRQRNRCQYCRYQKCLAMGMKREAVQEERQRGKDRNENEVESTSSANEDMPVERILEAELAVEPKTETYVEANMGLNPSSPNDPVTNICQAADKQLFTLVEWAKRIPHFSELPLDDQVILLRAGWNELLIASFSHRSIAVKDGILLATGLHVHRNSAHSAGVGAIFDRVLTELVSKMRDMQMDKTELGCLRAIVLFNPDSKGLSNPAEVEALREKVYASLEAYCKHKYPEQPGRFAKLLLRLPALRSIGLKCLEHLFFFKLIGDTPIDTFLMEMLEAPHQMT
Peroxisome proliferator-activated receptor gamma (Homo sapiens), sequence (P37231 whole entry, looked up, the tested form may be a part): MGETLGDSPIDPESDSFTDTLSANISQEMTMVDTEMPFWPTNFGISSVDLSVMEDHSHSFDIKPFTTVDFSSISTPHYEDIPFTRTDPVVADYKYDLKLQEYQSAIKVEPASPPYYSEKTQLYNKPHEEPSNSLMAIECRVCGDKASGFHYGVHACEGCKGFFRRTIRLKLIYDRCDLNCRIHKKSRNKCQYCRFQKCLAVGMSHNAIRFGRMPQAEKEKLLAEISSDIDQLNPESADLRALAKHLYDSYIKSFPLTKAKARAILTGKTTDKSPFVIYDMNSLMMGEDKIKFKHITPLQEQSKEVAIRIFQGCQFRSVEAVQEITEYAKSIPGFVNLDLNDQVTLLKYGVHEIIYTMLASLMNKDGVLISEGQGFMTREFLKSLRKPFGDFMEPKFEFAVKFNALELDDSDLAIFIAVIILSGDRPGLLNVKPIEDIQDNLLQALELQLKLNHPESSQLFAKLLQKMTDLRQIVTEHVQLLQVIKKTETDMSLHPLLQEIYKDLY

With `Cc1[nH]c(=O)n(C(C)(C)C)c(=O)c1Cl`, the AC50 was 11.7 µM (active) in experiment [1] and 13.2 µM (active) in experiment [14]. For the same compound, the outcome in experiment [2], in [3], in experiment [4], in [5], in experiment [6] and in experiment [7] was inactive. For the same compound, the outcome in [8], in experiment [9], in experiment [10], in [11], in experiment [12] and in [13] was inactive.
Regarding `CCC(C)(NC(=O)c1cc(Cl)c(C)c(Cl)c1)C(=O)CCl` (stereo not drawn), the AC50 in [1] is 9.74 µM (active); in experiment [2] it was 26.6 µM (active); in experiment [5], 5.47 µM (active); in [6] it was 0.878 µM (active); in [10], 8.28 µM (active); in experiment [11] it was 33.8 µM (active). Also, the AC50 in experiment [12] is 21.1 µM (active); in experiment [13], 13.8 µM (active); in [14] it was 3.57 µM (active). Also, the result in experiment [15], in experiment [3], in [7], in experiment [16], in experiment [8] and in experiment [17] was inactive. For the same compound, the compound was classed as inactive in experiment [18] and in experiment [9].
`CCc1ccc(C(=O)NN(C(=O)c2cc(C)cc(C)c2)C(C)(C)C)cc1`: the outcome in [1], in [2], in experiment [3], in experiment [4], in [5] and in [6] was inactive. Moreover, the compound was classed as inactive in experiment [7], in experiment [16], in experiment [8], in experiment [17], in [18] and in [10]. The result in experiment [11], in experiment [13] and in experiment [14] was inactive. Further, the concentration at half-maximal activity (AC50) in experiment [12] was 4.84 µM (active).
With `[2H]C1([2H])[n+]2ccccc2-c2cccc[n+]2C1([2H])[2H]`, the result in experiment [1], in experiment [2], in [6], in experiment [8], in experiment [18] and in [10] was inactive. Also, the result in experiment [11], in [12], in [13] and in experiment [14] was inactive. In experiment [5], the AC50 was 31.7 µM (active).
On to `CCC(C)(C)C(=O)OC1=C(c2ccc(Cl)cc2Cl)C(=O)OC12CCCCC2`, for which the AC50 in experiment [1] is 32.3 µM (active); in [2] it was 32.6 µM (active); in [5], 29.2 µM (active); in [10] it was 19.9 µM (active); in experiment [11] it was 31 µM (active); in experiment [12], 29.4 µM (active). Further, the figures for the AC50 in [13] and in [14] were 15.1 µM (active) and 11 µM (active), respectively. The compound was classed as inactive in experiment [19], in [3], in experiment [6], in experiment [7], in experiment [16] and in experiment [8]. Also, the call in experiment [17] and in experiment [9] was inactive.
Turning to `OCCOc1ccccc1`, the outcome in experiment [1], in [19], in [2], in experiment [4], in experiment [5] and in experiment [6] was inactive. The compound was called inactive in experiment [7], in experiment [16], in [8], in experiment [17], in [18] and in experiment [9]. The outcome in experiment [10], in experiment [11], in experiment [12], in experiment [13] and in experiment [14] was inactive.
Regarding `COC(=O)c1ccccc1S(=O)(=O)NC(=O)N(C)c1nc(C)nc(OC)n1`, the outcome in experiment [1], in [15], in experiment [2], in experiment [5], in experiment [6] and in experiment [17] was inactive. Besides, the compound was classed as inactive in experiment [9], in [10], in experiment [11], in [12], in [13] and in experiment [14].
